Assay results taken from PMC4336329 (PLoS ONE, 2015).
About 14,000 (4.5%) of roughly 310,000 compounds showed an effect of 50% or more. Effects have a minus sign here. Shown is part of a subset that was picked to be rich in strong results.

These compounds were tested against human ether-à-go-go-related gene (hERG) potassium channel (human, UniProt Q12809) (assay: primary screen, population patch clamp on CHO cells stably expressing hERG; higher = less effect of the substance).
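Further: peak tail current of the secondary pulse compared with the same well before compound.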

Chain of human ether-à-go-go-related gene (hERG) potassium channel (Q12809 whole entry, looked up): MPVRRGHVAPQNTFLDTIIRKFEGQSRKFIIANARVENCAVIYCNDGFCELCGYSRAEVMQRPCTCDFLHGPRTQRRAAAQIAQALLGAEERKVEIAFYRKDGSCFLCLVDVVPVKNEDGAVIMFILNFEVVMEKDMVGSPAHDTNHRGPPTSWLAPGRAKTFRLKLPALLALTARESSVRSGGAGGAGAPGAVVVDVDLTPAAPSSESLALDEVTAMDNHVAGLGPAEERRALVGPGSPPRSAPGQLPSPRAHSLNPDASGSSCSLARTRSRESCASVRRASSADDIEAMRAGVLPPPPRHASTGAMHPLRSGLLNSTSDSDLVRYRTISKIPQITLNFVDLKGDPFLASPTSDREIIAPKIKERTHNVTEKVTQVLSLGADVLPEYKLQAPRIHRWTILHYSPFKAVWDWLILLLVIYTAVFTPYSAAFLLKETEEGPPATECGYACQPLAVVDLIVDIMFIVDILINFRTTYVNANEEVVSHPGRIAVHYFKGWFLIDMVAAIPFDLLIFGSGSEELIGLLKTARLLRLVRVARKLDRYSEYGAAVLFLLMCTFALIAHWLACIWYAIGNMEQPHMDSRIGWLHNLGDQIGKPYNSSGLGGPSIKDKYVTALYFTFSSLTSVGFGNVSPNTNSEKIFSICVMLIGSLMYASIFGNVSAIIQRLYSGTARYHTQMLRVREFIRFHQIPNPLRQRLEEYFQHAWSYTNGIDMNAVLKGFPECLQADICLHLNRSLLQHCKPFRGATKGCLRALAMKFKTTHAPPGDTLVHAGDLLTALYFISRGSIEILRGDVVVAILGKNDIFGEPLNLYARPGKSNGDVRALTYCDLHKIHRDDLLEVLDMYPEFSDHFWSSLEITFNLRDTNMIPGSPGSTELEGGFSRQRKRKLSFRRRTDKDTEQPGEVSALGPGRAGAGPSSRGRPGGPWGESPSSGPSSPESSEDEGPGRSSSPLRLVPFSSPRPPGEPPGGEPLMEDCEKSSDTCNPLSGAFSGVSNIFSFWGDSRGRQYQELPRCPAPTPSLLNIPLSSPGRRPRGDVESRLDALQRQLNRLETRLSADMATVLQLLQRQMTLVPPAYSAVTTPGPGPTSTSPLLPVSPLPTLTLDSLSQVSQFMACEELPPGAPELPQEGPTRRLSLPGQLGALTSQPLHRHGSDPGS

| SMILES | hERG current change (%, negative = inhibition) at 10uM |
| --- | --- |
| CC1CCN(c2cc(N3CCC(C)CC3)c([N+](=O)[O-])cc2/C=C(\C#N)c2nn(-c3ccccc3)c(N)c2C#N)CC1 | -10.2% |
| C#CC[N+](C)(C)CC#Cc1ccccc1.[Br-] | 13.3% |
| CN(C)CCN(CC1CCCN(Cc2ccccc2F)C1)C(=O)c1ccc(F)cc1 (stereo not drawn) | 3.46% |
| COc1ccc(CCN(C)CC(O)COc2c(C)ccc(C)c2C)cc1OC (stereo not drawn) | -76% |
| O=C(Cc1ccc(Cl)cc1)Nc1ccccc1N1CCN(C(=O)c2ccccc2)CC1 | -72.1% |
| O=C(NCc1nc2ccccc2[nH]1)C1=C[C@H](c2coc3ccccc3c2=O)C[C@H](OCc2ccc(CO)cc2)O1 | -21.5% |
| CCn1cc(CN2CCC(C(=O)Nc3cccc(-c4cccc(Cl)c4)c3)CC2)c(C)n1 | -78.9% |
| O=C(NCc1ccccn1)c1ccc(OC2CCN(Cc3ccccc3)CC2)cc1 | -10.2% |
| Cc1csc(SCCN2C(=O)c3ccccc3C2=O)n1 | 2.6% |
| N#CCc1ccc(NC(=O)c2ccc(S(=O)(=O)N3CCOCC3)cc2)cc1 | 1.97% |
| CCOc1ccc(CCNC(=O)c2ccc(CS(=O)Cc3cccc(Cl)c3)o2)cc1 (stereo not drawn) | -76% |
| CC(C)Cc1nnc(NC(=O)CCC(=O)NC2CCCCCC2)s1 | -48.6% |
| COc1ccc2c(COC(=O)CNC(=O)C34CC5CC(CC(C5)C3)C4)cc(=O)oc2c1 | -31.4% |
| O=C(CN1CCN(c2ccccn2)CC1)Nc1ccc(F)cc1.O=C(O)C(=O)O | -47.2% |
| COc1ccc(/C=N/n2cnc3c([nH]c4ccc(Br)cc43)c2=O)cc1CN1CCOCC1 | -8.88% |
| CC1CC(C)CN(CCCNC(=O)CN2C(=O)CSc3ccc(S(=O)(=O)N4CCOCC4)cc32)C1 (stereo not drawn) | 15.8% |
| Nc1nc(Nc2ccccc2F)nc(N2CCOCC2)c1[N+](=O)[O-] | 4.6% |
| O=C(COC(=O)c1ccccc1C(=O)N1CCN(c2ccc(F)cc2)CC1)NCc1ccccc1 | -73.6% |
| CCn1c(C(C)NC(=O)c2cccc(C)c2)nc2ccccc21 (stereo not drawn) | -19.6% |
| O=C(OCC(=O)N(CCc1ccccc1)Cc1ccccc1)c1cc(S(=O)(=O)N2CCOCC2)ccc1F | -10.8% |
| S=C(Cc1ccc(-c2ccccc2)cc1)N1CCOCC1 | -11.9% |
| CCn1c(N2CCN(S(=O)(=O)c3ccccc3C(F)(F)F)CC2)nc2ccccc21.Cl | -39.6% |

| SMILES | hERG current change (%, negative = inhibition) at 10uM |
| --- | --- |
| COCCN(C(=S)Nc1cc(C)ccc1C)C(C)c1cccnc1 (stereo not drawn) | -25.4% |
| CCCCN(C)C(=O)c1ccc(S(=O)(=O)N2CCOCC2)cc1 | 17.3% |
| O=C(Nc1ccccc1)c1ccc(S(=O)(=O)NCc2ccco2)cc1 | -11.6% |
| COc1ccc(C2CC3(CC(C)(C)NC(=S)N3)Oc3cc(O)cc(C)c32)cc1 (stereo not drawn) | 14.6% |
| CCN(CC(=O)Nc1c(F)cccc1F)C(=O)c1ccc(C2SCCS2)cc1 | 0.0972% |
| O=C(CCc1nnc2ccc(N3CCC4(CC3)OCCO4)nn12)N1CCCCC1 | 16.7% |
| CNC(=O)N(O)C1N(/N=C/c2ccc(SC)cc2)C(=S)SC1(C)C (stereo not drawn) | 26.3% |
| CN1CCc2[nH]c3ccc(C(=O)NN)cc3c2C1 | 5.22% |
| CCCn1c2ccccc2c2cnn(CC(=O)NCCOC)c(=O)c21 | -5.71% |
| Cc1cc(C)nc(N/N=C/c2ccc([N+](=O)[O-])o2)n1 | 2.14% |
| CN1C(=O)C(=Cc2cc([N+](=O)[O-])ccc2N2CCCCC2)C(=O)N(C)C1=O | 19.3% |
| O=C(COc1ccccc1)N1CCN(C(=O)c2ccco2)CC1 | -8.03% |
| O=C(c1cccnc1)N1C2C=CC(C2)C1(C(F)(F)F)C(F)(F)F (stereo not drawn) | 14.6% |
| CC(C)N1CCN(Cc2ccc(OC3CCCC3)cc2)CC1CCO (stereo not drawn) | -10.7% |
| N#Cc1c(-c2ccccc2)nc(-c2ccccc2)[nH]c1=O | 13.4% |
| O=C(/C=C/c1ccc2c(c1)OCO2)Nc1cc(S(=O)(=O)N2CCOCC2)ccc1N1CCOCC1 | -55.9% |
| Cc1ccc(CNC(=O)Cn2cnc(S(=O)(=O)N3CCC(C)CC3)c2)o1 | -62.1% |
| COc1ccc(NC(C)C(=O)Nc2cc(C(F)(F)F)ccc2N2CCOCC2)c(OC)c1 (stereo not drawn) | -19.2% |
| Cc1ccc(S(=O)(=O)N2CCC(N3CCC(C)CC3)CC2)cc1 | -29.1% |
| CCc1cccc(C)c1NC(=O)CSc1nc(-c2ccccc2F)nc2nc[nH]c12 | 3.31% |
| CC1=C(C(=O)N2CCCC(C(=O)c3cccc(C(F)(F)F)c3)C2)OCCO1 (stereo not drawn) | 2.26% |
| CCOc1ccc(NC(=O)c2ccc(NC(=O)c3ccc(CN4CCOCC4)cc3)cc2)cc1 | 9.33% |

| SMILES | hERG current change (%, negative = inhibition) at 10uM |
| --- | --- |
| O=C(Nc1ccccc1Cc1ccccc1)c1ccc2c(c1)SC1=NS(=O)(=O)CCN12 | -5.78% |
| CC1CC(C)CN(Cc2nc(N)nc(Nc3ccc4ccccc4c3)n2)C1 (stereo not drawn) | -79% |
| O=C(c1ccc(Cl)c(S(=O)(=O)N2CCCCC2)c1)N1CCCC1 | -7.02% |
| O=C(c1ccc2c(c1)OCO2)C1CCCN(Cc2c(F)cccc2Cl)C1 (stereo not drawn) | -32.5% |
| O=C1CC2C(=O)NCCN2C(=NC(=O)c2ccc(Cl)cc2)N1 (stereo not drawn) | -15.7% |
| CCc1ccc(-c2nc3ccc(Br)cc3c(C(=O)O)c2C)s1 | 19.1% |
| O=C(Oc1ccc2ccc(=O)oc2c1)c1ccccc1 | 14.2% |
| O=C(CN1CCc2ccccc2C1)Nc1ccc(OC(F)(F)F)cc1 | -6.92% |
| Cc1nc2ccccc2c(=O)n1CCN1CCOCC1 | 4.18% |
| O=S(=O)(c1ccccc1)N1CCC(n2cnc3ccccc32)CC1 | -64% |
| O=C1CCC([N+](=O)[O-])C(c2ccc(Br)cc2)N1 (stereo not drawn) | 7.57% |
| Cc1ccc(CN2CCN(/N=C/c3ccc(C(=O)O)cc3)CC2)cc1 | 5.6% |
| c1coc(CNc2c3c(nc4ccccc24)CCC3)c1 | -78.7% |
| COc1ccccc1C(CNC(=O)c1cccc(NS(=O)(=O)c2ccc(Br)cc2)c1)N(C)C (stereo not drawn) | -51.7% |
| COC(=O)c1ccccc1NC(=S)NC(NC(=O)COc1ccccc1)C(Cl)(Cl)Cl (stereo not drawn) | 7.66% |
| COc1cc(CCC(=O)Nc2ccc(C)c(S(=O)(=O)N3CCCCCC3)c2)cc(OC)c1OC | -6.5% |
| CCC(=O)N1CCN(c2ccccc2NC(=O)Cc2ccc(Cl)cc2)CC1 | -68.6% |
| Cc1ccc(-n2c(C)nnc2SCC(=O)N(C)C2CCS(=O)(=O)C2)cc1 (stereo not drawn) | 12.9% |
| Br.O=C(CN1CCCCC1CO)c1ccc(OC(F)F)cc1 (stereo not drawn) | -68.2% |
| Cc1ccc(S(=O)(=O)CCC(=O)OCC(=O)N2c3ccccc3NC(=O)C2(C)C)cc1 | 14% |
| CC1CCC(NCCNC(=O)c2ccco2)CC1 (stereo not drawn) | 11.8% |
| O=C(CSc1nnc(COc2ccccc2Cl)o1)NC(=O)NCc1ccco1 | -8.18% |

| SMILES | hERG current change (%, negative = inhibition) at 10uM |
| --- | --- |
| O=C(O)c1ccc(SCc2cnc(Cl)s2)cc1 | -70% |
| O=C(NCC1CCCO1)c1ccc(COc2ccc(Br)cc2)cc1 (stereo not drawn) | -13.7% |
| COc1ccc(NC(=O)C2CC(=O)OC2(C)C)cc1 (stereo not drawn) | 3.44% |
| CC(Oc1ccc(Cl)cc1Cl)C(=O)OCC(=O)c1c(N)n(C)c(=O)n(C)c1=O (stereo not drawn) | -71.2% |
| CCOC(=O)c1ccc(NC(=O)NS(=O)(=O)c2ccc(C)cc2)cc1 | 10.9% |
| COCCN1C(=O)c2ccccc2C(C(=O)Nc2ccc3c(c2)OCCO3)C1c1ccc(F)cc1 (stereo not drawn) | 17.1% |
| Cc1ccc(OCC(O)CN2CCN(c3ccc(C)cc3)CC2)cc1 (stereo not drawn) | -28% |
| COc1ccc(S(=O)(=O)Nc2ccc3c(c2)n(C)c(=O)n3C)cc1C | 2.39% |
| Cc1ccccc1NC(=O)CN1C(=O)CSc2ccccc21 | 17.3% |
| COc1ccc(F)cc1C(=O)C1CCCN(Cc2cccn2-c2ccccn2)C1 (stereo not drawn) | -83.5% |
| CC(=O)Nc1ccc(N(C(=O)c2cnccn2)C(C(=O)NC2CCCCC2)c2ccc(F)cc2)cc1 (stereo not drawn) | 0.645% |
| O=C(NCc1ccccc1)C(c1ccc(F)cc1)N(Cc1ccco1)C(=O)c1ccccn1 (stereo not drawn) | -24.4% |
| Cc1occc1-c1nnc(SCC(=O)c2ccc(Cl)cc2)n1CC1CCCO1 (stereo not drawn) | -65.1% |
| CCN(CC)CCN1C(=O)c2ccccc2NC1c1ccccc1F (stereo not drawn) | -46.3% |
| CC(NC(=O)c1cc(S(=O)(=O)N2CCCC2)cn1C)c1ccccc1 (stereo not drawn) | -0.137% |
| O=C(COc1ccc2c(-c3ccccc3)cc(=O)oc2c1)NCCCn1ccnc1 | -48.7% |
| CC1=CCC2C(=O)N(c3ccc(C)cc3)C(=O)C2C1 (stereo not drawn) | -4.42% |
| Cc1c(CN2CCCC(C(=O)c3cccc(Cl)c3)C2)c(=O)n(-c2ccccc2)n1C (stereo not drawn) | -24% |
| O=C(Nc1ccc(Cl)c(Cl)c1)N1CCC(N2CCCCC2)CC1 | -63.5% |
| COCC(=O)Nc1ccc(S(=O)(=O)Nc2ccccn2)cc1 | 17.8% |
| Cc1ccc(OC(C)C(=O)N2CC(=O)Nc3ccccc32)c(C)c1 (stereo not drawn) | 2.56% |
